Reference: the OligoGym collection

Each sequence was assayed against LUC7L2 (assay: pooled miR-30 sensor sort-seq; sequence = guide strand). Settings: shRNA.

Sequence	sensor-assay potency score (higher = more potent)
TAATCTCTTCTTGAGTTTCTGC	-0.17
TTTGGATCGAGTTCTCCTCTTG	-0.398
TTGCATACTCTGTCATCACTGA	0.248
TTAACTCATGAACACGTTCTGC	-0.686
TAGAACATCCTGAACATAGCAA	0.289
TTGAGAAGGTGACTCTTGCATA	-0.354
TACTTCATCCATTACTTTCTGG	-0.257
TTTGCTGCTACTTCAGCACTAA	-0.0299
TGTCTCTGTCACATGATGCTAA	-0.366
TCTCTTGAACTCCTGTCTCTGT	-0.457
TTGGATCGTTCTCTGCTCCTAT	0.469

The sequences below were run against LY6K in the same assay as above. Settings: shRNA.

Sequence	sensor-assay potency score (higher = more potent)
AAACATGACACCACACTCTATT	-0.883
TCTCTCACAAACATGACACCAC	0.0962
TAGCGAATTTTACAACACTTGA	-0.625
TCTATTGTCACCCTCGTCCGTT	-0.102
TTTCTCTCTCACAAACATGACA	-1.23
TTGGCGTCTGTCCACACCCGCG	-1.54
TAATGCAACAGGTGACAACGGT	-0.099
TCTCCATCGCTGCACAACCAGC	-1.92
TATTCTTTGAACACTGATGAGT	-0.623
TTGAACACTGATGAGTTGATAG	-0.979
TCTTTGAACACTGATGAGTTGA	-0.353
AATTTTACAACACTTGAGGTAA	-0.3
